# DT40 TDP1 CPT = DT40-hTDP1 cell growth loss with CPT; chicken DT40 Tdp1-/-;hTDP1 cells + 20 nM CPT, ATP luminescence, 48 h; Potency, µM (titrated, usually from 46.2 µM), for inactives: top-dose activity change, negative = growth inhibition, actives largely listed as inhibitors; 420,000 tested, 12% active; further: potency means the concentration at half of the fitted maximal effect; nearly all actives have a fitted effect of over 55% in size
#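 Chicken DT40 Tdp1-/- cells complemented with human TDP1, 400 cells/well, exposed to compounds plus 20 nM camptothecin for at least 48 h at 37 C; viability read as ATP content by CellTiter-Glo luminescence.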
# HT1080NT lethal = kills 2HG-producing HT-1080-NT fibrosarcoma cells | HT-1080-NT fibrosarcoma viability, CellTiter-Glo ATP luminescence, 48 h | Potency, µM (top dose mostly 46.1 µM), for inactives: at the highest dose activity, negative = less viability, usual class: cytotoxic | 360,000 tested, 1.6% active | AID 686970;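 further: NT is the 2HG producing partner of a matched IDH1 knockdown line; potency means the concentration at half of the fitted maximal effect; 0% = DMSO-treated cells and -100% = media-only wells without cells; nearly all actives have a fitted effect of over 55% in size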
#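 750 cells/well, RPMI + 5% FBS; 2 h settle, compound pin-transfer, 48 h at 37 degrees C. CellTiter-Glo 10 min RT, luminescence. Normalized to DMSO and media-only wells.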
# HT1080 IDH1KD tx = kills HT-1080 cells with IDH1 knockdown; HT-1080 IDH1 knockdown viability, ATP luminescence, 48 h; Potency, µM (highest dose often 46.1 µM), inactives show at the highest dose activity, negative = toxicity, actives largely listed as cytotoxic; 360,000 tested, 2% active;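 further: potency means the concentration at half of the fitted maximal effect; 0% = DMSO wells and -100% = cell-free medium wells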
#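 In this qHTS, HT-1080 cells depleted of IDH1 are exposed for 48 h at 37 °C to compound titrations. Toxicity is scored from CellTiter-Glo luminescence, with DMSO as full viability and medium alone as none.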
# IL-1B inflam inh = inflammasome signaling inhibition, IL-1 beta readout | THP-1 LPS/ATP IL-1B secretion, AlphaLISA, 16 h; active compounds read low | activity change, % at 57.5 µM | 360,000 tested, 4.7% active; in the data active means activity change below about -50%; inconclusive means mostly about -30% to -49%
#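 THP-1 cells pretreated 1 hr with compounds (up to 57.5 uM final), then stimulated with LPS (250 ng/mL final) plus ATP (1.25 mM final); secreted IL-1B measured by AlphaLISA after 16 hr, decreased signal indicating inhibition.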
# DT40 TDP1 no CPT = qHTS for Inhibitors of human tyrosyl-DNA phosphodiesterase 1 (TDP1): qHTS in cells in absence of CPT | DT40 Tdp1-/- hTDP1 cells, no CPT, ATP luminescence, 48 h | Potency, µM (series often up to 46.2 µM), without a hit: at the top dose activity change, negative = growth inhibition, hits mostly inhibitors | 420,000 tested, 15% active | AID 686978, 2013; further: potency means the concentration at half of the fitted maximal effect; nearly all actives have a fitted effect of over 55% in size
#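 A cellular qHTS used chicken DT40 cells lacking endogenous Tdp1 but carrying stably transfected human TDP1. Compounds were applied without camptothecin, and cell growth kinetics were judged by ATP-dependent luminescence after ≥48 hr.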
# Active calls of the source: *; ? = inconclusive; / = no result shown; [ ] = remark or other dose. In the library only some 19% were active in any assay of this set; here they are far more common. Unless noted, the call rests on the fitted dose curve; in most records, active means well fitted curve in the direction sought with a large enough effect; inconclusive means small, poorly fitted or top-dose-only effect, or another doubt; inactive means no such curve, though single readings can be large; an effect the other way counts as inactive or inconclusive. Unless noted, on the % scale 0 is the no-effect control and ±100 the full control effect.
SMILES,DT40 TDP1 CPT,HT1080NT lethal,HT1080 IDH1KD tx,IL-1B inflam inh,DT40 TDP1 no CPT
COc1ccc(-n2cnnc2SCc2ncc(-c3ccccc3)o2)cc1,-14.5%,-7.3%,-2.6%,3.9,-27.0%
COc1cccc(CN2CCNC(=O)C2CC(=O)NCCN2CCCCC2=O)c1 (stereo not drawn),-1.9%,-2.5%,10.4%,5.0,23.7%
CCOC(=O)c1cc2c(=O)n3ccccc3nc2n(CC2CCCO2)c1=NC(=O)c1cccc(C)c1 (stereo not drawn),5.17µM*,/,/,/,5.8µM*
O=C1CCN(Cc2ccco2)C(=S)N1,22.0%,2.7%,4.0%,10.5,6.4%
CNC[C@H](CC1CCCCC1)NC[C@H](Cc1ccccc1)NCCC12CC3CC(CC(C3)C1)C2,7.31µM*,20.6µM*,?,-99.9*,13µM*
CC(C)C(=O)N1CCN(c2ccc(NC(=O)c3ccc([N+](=O)[O-])o3)cc2Cl)CC1,1.16µM*,7.31µM*,?,-105.0*,2.06µM*
COc1ccc(C2(O)CCN(C(=O)NC3CCCCC3)CC2)cc1,-13.0%,-6.2%,-2.3%,9.2,-14.0%
Cc1ccc2[nH]c(=O)c3cc(C(=O)N(C)c4ccccc4C)sc3c2c1,?,0.0%,7.3%,?,10.3µM*
Cc1ccc(NC(=O)Cn2c(C)cc(C)c(C#N)c2=O)cc1F,6.0%,/,/,/,-18.9%
O=c1[nH]c(=S)[nH]c2c1C(c1ccccc1)OC(C1CCCCC1)C2 (stereo not drawn),5.8%,-1.0%,2.4%,37.2,-23.5%
Cc1nn(C)c2c1c(-c1ccccc1)cc(=O)n2Cc1ccc(F)cc1,16.4µM*,/,/,/,?
Cn1c(=O)oc2cc(S(=O)(=O)N3CCCC(C(=O)Nc4ccc(Br)cc4F)C3)ccc21 (stereo not drawn),-19.2%,/,/,/,-28.9%
CC(=O)Nc1ccc(Cl)cc1C1COC(=O)C1=N (stereo not drawn),2.9%,18.3%,15.8%,2.6,5.1%
CCN(CC)S(=O)(=O)c1cccc(-c2nnc(SCCCC(=O)c3ccccc3)o2)c1,?,2.9%,-10.2%,23.8,?
CCOC(=O)c1c(C)[nH]c(C(=O)OCc2ccc(F)cc2)c1C,-8.9%,3.4%,10.7%,-22.3,1.7%
CCOc1cc2sc(N3CCC(C(=O)Nc4ccc(C)cc4C)CC3)nc2cc1Br,7.31µM*,/,/,/,20.6µM*
N#Cc1ccc(Sc2nc3ccccc3[nH]2)cc1C#N,-14.4%,-5.4%,-0.3%,-21.7,-12.1%
C/C(=N\Nc1ccc(S(=O)(=O)Nc2ccccc2)cc1[N+](=O)[O-])c1ccc(N2CCOCC2)cc1,14.6µM*,1.4%,-0.8%,0.0,2.59µM*
Cc1ccccc1-c1nc(-c2ccc(NC(=O)c3ccc(Br)o3)cc2)no1,15.8µM*,12.1%,7.9%,5.6,?
CCN(C(=O)CSc1ncccc1C(=O)OC(C)C)c1cccc(C)c1,20.6µM*,-21.5%,?,-19.6,?
COc1cc(C(CC(=O)Nc2ccc(C)c(F)c2)N2Cc3ccccc3C2=O)cc(OC)c1OC (stereo not drawn),-5.2%,/,/,/,-2.0%
O=S(=O)(c1ccccc1)N1CCCCC1CCc1ccccc1 (stereo not drawn),?,-0.7%,-12.5%,-28.8,13µM*
O=C(Cc1ccc(-c2ccccc2)cc1)NCc1ccccc1,0.517µM*,?,?,4.1,0.461µM*
Cc1ncoc1C(=O)N1CCCC(CCC(=O)NCc2ccc(F)c(F)c2)C1 (stereo not drawn),-1.1%,1.5%,-3.5%,22.5,-14.9%
CC1CCN(C(=O)CSc2nnc(Cc3cccn3C)n2CCc2ccccc2)CC1,16.4µM*,0.8%,-0.5%,?,?
CC(=O)c1ccc(OCC(O)CN(C)Cc2cccs2)cc1 (stereo not drawn),-19.4%,1.9%,-3.3%,6.6,-28.4%

# Compound activity: PubChem BioAssay, National Center for Advancing Translational Sciences (NCATS)
